ChEMBL document CHEMBL3988442, “University of Dundee, Small-Polar-MMV Screening Library” (2021)
The campaign covered roughly 48,000 compounds. About 13,000 (27%) showed an effect of 50% or more. The list shows a part of the results.

Test system: Wolbachia pipientis
Assay: Anti-Wolbachia Cell-Based Screen
Format: functional
Set-up: scale not given: in the data most compounds retested in dose-response had high values
Details: 5 µM

Structure (SMILES) | Percent Effect [%]
CCCc1cc(C(=O)N2CCCC(n3ccnc3C)C2)[nH]n1 (stereo not drawn) | -7.935
CSc1nccn1-c1cccc(C(=O)NCC2CC2)c1 | -0.4347
CCCc1cc(C(=O)N2CC(c3ccncc3)C2)ccn1 | -34.73
CC(C(=O)Nc1ncccn1)N1CCC(n2ccnc2)CC1 (stereo not drawn) | -2.043
COc1cccc(Cc2nnc(SC3CCOC3=O)o2)c1 (stereo not drawn) | -7.418
Cn1cccc1-c1cc(C(=O)NCCc2nnc(N)s2)[nH]n1 | -4.601
COCCCn1ccc(NC(=O)NCCCn2ccnc2)n1 | 5.848
COCCN1CCO[C@@H]2CN(Cc3ccc(C)s3)C[C@@H]2C1.O=C(O)C(F)(F)F.O=C(O)C(F)(F)F | -5.835
Cc1ncsc1C(=O)N1CCc2[nH]nc(-c3ccc4c(c3)OCO4)c2C1 | -9.39
Cc1noc(CSc2ccc(C(F)(F)F)cn2)n1 | -11.43
Cc1nc(C)n(CC2CCCCN2CC(=O)Nc2nncs2)n1 (stereo not drawn) | -8.145
CC(C)c1nccn1C1CCCN(C(=O)c2ccsc2)C1 (stereo not drawn) | -9.917
COCCCN(C)[C@@H]1c2ccccc2C2(CCNCC2)[C@H]1O | 9.06
OCc1ccc(CN2CCC(n3cc(-c4ccc(F)cc4)nn3)CC2)o1 | -0.1205
Cc1cnc(C(=O)NCc2ccnc(N(C)C)c2)cn1 | 122.7
COc1c(C2CCCN2C(=O)c2ccc3cc[nH]c3c2)c(C)nn1C (stereo not drawn) | -0.02537
COCCCNC(=O)CN(C)C(=O)c1cc(C)ccc1N(C)C(C)C | -2.233
Cc1nc(-c2ccccc2)cc2nn(CC(N)=O)c(=O)n12 | 117.5
Cc1cnn(CC2CN(Cc3nc4ccccc4nc3C)CCO2)c1 (stereo not drawn) | -8.261
CCOc1ccccc1C(=O)N1CCn2c(nnc2C(F)(F)F)C1 | -4.293
CC(=O)N1CCOC(Cc2cccc(C(F)(F)F)c2)C1 (stereo not drawn) | -10.28
Cc1ccc(CN2CCOCC2c2[nH]ncc2C)cn1 (stereo not drawn) | 135.2
CC(C)c1ncc(C(=O)N2CCOCC2CC(=O)c2ccco2)s1 (stereo not drawn) | 131.2

Structure (SMILES) | Percent Effect [%]
COc1ccc(OC)c(S(=O)(=O)NCC2(OC)CCSC2)c1 (stereo not drawn) | -19.77
CC(=O)N1CCN(C(=O)CCCc2nc(C(C)C)no2)CC1 | -8.538
CS(=O)(=O)N1CCCC(Cc2cncc(-c3ccccc3C(=O)O)n2)C1 (stereo not drawn) | 106.5
Cc1ncc(CNC(CCO)C2CCCCC2)s1 (stereo not drawn) | -8.339
CCCC(=O)N1CC[C@@H]2[C@H](CC1)N(Cc1cccnc1)CCS2(=O)=O.O=C(O)C(F)(F)F.O=C(O)C(F)(F)F | -5.055
Cc1ccc(C(=O)N2CCCS2(=O)=O)cc1Cl | -5.646
CS(=O)(=O)Cc1nc(CCc2ccccc2)nn1-c1ccccn1 | -12.46
Cc1noc(CCCC(=O)NC(C)c2nnc3n2CCC3)n1 (stereo not drawn) | -11.73
Cc1cnc(CN(C)C2CCN(Cc3ccccc3C#N)C2)o1 (stereo not drawn) | 18.72
CC1c2cccn2CCN1S(=O)(=O)N1CCCCCC1 (stereo not drawn) | -11.34
CC1(C)CC1C(=O)NS(=O)(=O)Cc1cc(-c2ccccc2)no1 (stereo not drawn) | -6.027
CN1CC(=O)c2sc(NCCc3ccccc3)nc2C1 | 91.14
CN1CCN(Cc2cnc3n2CCN(C(=O)c2ccnnc2)C3)CC1 | -11.55
COc1cnc(N2CCCC(c3ncc[nH]3)C2)nc1 (stereo not drawn) | -2.958
COc1cccc2c1OCC(C(=O)N(C)CCCc1cnn(C)c1)C2 (stereo not drawn) | -4.921
COc1cccc(COCC(=O)NC(C(N)=O)c2ccccc2)c1 (stereo not drawn) | -6.273
CCNC(=O)[C@@H]1C[C@H](N)CN1Cc1ccc(-c2ccccc2C#N)o1 | 18.83
NC(=O)N1C[C@H](NC(=O)c2cscn2)[C@@H]2OCCC[C@@H]21 | 101.9
Cc1nnc(C2Cc3ccccc3CN2Cc2nc(C(C)C)no2)o1 (stereo not drawn) | 134.6
NC(=O)C(NC(=O)COC1CCCCC1)c1ccccc1 (stereo not drawn) | -9.016
O=C(Nc1ccccc1OCC1CCCCO1)c1ccc(O)nc1 (stereo not drawn) | 2.227
C=Cn1cc(CN2CCc3nc(-c4cccnc4)nc(O)c3C2)c(C)n1 | 93.89
CN1CC[C@@H]2[C@@H](CO[C@H]2CNC(=O)c2nccn2C)C1.O=C(O)C(F)(F)F | -30.91

Structure (SMILES) | Percent Effect [%]
O=C1c2c(O)cc(O)cc2O[C@@H](c2ccc(O)cc2)[C@@H]1O | 0.6664
CCc1noc(CC)c1CNC(=O)Nc1ccc2[nH]nnc2c1 | 5.627
O=C(O)c1csc(S(=O)(=O)Nc2cccc(OCC(F)(F)F)c2)c1 | 12.1
FC(F)(F)COCCN1CCN(c2ccc3nncn3n2)CC1 | -1.16
O=C(Nc1ccccc1OC1CCOC1)c1ccon1 (stereo not drawn) | -7.759
CN(C)CC(C)(C)CN1CCC(c2ccnc(-c3cccc(O)c3)c2)C1 (stereo not drawn) | -7.648
Cc1nn(C)c(C)c1C1CCCN1C(=O)CCNS(C)(=O)=O (stereo not drawn) | 101.1
Cc1cc(C)n(CC2CCCN2CCC(=O)Nc2cc(C)on2)n1 (stereo not drawn) | 109.3
O=C(NCC1CCCO1)c1coc(Cn2cnc3ccccc32)n1 (stereo not drawn) | 1.583
Cc1cc(C)c2nc(CN3CCCC(c4cc[nH]n4)C3)cc(O)c2c1 (stereo not drawn) | 54.67
Cc1noc(C)c1-c1n[nH]c2c1CN(S(=O)(=O)c1ccsc1)CC2 | 10.76
CCOc1ccc(NC(=O)CN2CCN(c3nccn3C)CC2)cc1 | 10.39
CC(C)N1CCCC1c1nc(N(C)C)ncc1I (stereo not drawn) | 51.47
O=C(CCN1CCCCC1)N1CCC(Cc2ccc(CO)cc2)C1 (stereo not drawn) | -4.228
CNc1ncc(C(=O)N2CCC(c3ccccc3C(=O)O)C2)cn1 (stereo not drawn) | 4.233
CCn1nc(C)c2ncnc(NCCCN3CCOCC3)c21 | 9.832
COCC(=O)N1CCC(c2n[nH]c3nccnc23)CC1 | 142.1
CNC(=O)CN(C)c1nc(-c2ccc(C(N)=O)cc2)nc2c1CCNC2 | 117.3
Cc1ccc(CC(NC(=O)CCS(C)(=O)=O)c2ccccn2)cc1 (stereo not drawn) | -19.62
CC1CCC2(CC1)Nc1ccccc1CO2 (stereo not drawn) | 93.91
CN(C)S(=O)(=O)c1ccc(CN2CCCC2c2ccccc2)o1 (stereo not drawn) | 8.974
Cc1cc(N(C)C)nc(C2COCCN2Cc2cc(C)on2)n1 (stereo not drawn) | 106.1
